Measured values published in ChEMBL document CHEMBL3988442, “University of Dundee, Small-Polar-MMV Screening Library” (2021).
For part of these data: Potency and affinity values are given separately.

Columns and labels:
Set-up in all cases: scale not given: direction of the effect not stated beside the values
[1] = molecular target: Protein translocase subunit SecA (Escherichia coli (strain K12)) (UniProt P10408); test: Assay to Identify E. coli SecA ATPase Inhibitors; assay type: functional; conditions: 30 µM
[2] = molecular target: T1, Ubiquitin-activating enzyme e1, putative (Leishmania donovani (strain BPK282A1)) (UniProt E9BSI1); test: Leishmania donovani Ubiquitin Activating Enzyme (LdE1); assay type: functional; conditions: 30 µM
T1 sequence (whole entry): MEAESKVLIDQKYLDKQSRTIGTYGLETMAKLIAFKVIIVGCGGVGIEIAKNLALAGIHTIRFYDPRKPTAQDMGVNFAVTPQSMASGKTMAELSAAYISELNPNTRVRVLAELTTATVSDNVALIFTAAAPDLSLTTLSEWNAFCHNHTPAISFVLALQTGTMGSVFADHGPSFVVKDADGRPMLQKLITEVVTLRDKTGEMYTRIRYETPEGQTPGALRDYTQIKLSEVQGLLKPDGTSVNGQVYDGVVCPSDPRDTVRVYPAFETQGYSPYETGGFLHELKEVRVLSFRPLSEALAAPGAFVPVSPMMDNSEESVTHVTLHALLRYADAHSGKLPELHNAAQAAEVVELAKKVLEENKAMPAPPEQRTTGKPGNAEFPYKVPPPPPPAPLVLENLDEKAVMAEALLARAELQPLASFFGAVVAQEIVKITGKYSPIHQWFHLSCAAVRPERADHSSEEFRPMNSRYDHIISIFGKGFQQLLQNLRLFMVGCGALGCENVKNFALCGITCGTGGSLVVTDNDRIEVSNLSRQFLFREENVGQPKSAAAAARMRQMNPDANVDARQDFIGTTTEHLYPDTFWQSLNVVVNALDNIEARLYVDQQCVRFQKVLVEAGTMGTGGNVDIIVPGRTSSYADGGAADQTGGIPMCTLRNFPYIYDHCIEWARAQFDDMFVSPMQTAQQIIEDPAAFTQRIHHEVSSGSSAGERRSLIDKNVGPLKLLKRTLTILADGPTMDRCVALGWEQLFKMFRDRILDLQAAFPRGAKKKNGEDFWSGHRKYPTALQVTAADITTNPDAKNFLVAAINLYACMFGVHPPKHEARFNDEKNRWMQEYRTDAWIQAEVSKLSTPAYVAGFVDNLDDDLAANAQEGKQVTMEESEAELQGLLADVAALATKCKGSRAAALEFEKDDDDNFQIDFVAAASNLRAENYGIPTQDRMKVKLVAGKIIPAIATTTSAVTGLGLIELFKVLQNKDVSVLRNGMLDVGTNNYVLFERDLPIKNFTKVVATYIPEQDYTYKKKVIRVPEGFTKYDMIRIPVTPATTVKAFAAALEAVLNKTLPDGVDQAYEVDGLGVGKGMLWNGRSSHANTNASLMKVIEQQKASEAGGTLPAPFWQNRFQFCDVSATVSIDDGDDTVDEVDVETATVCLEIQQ

[3] = molecular target: AMP-activated protein kinase, AMPK (Homo sapiens) (UniProt P54646+O43741+P54619+Q9UGJ0+Q9Y478+Q13131+Q9UGI9); test: AMP-dependent Kinase enzyme assay. An in vitro enzyme assay that detects ADP turnover that is directly proportional to AMPK activity. This uses naive AMPK that is activated during the assay with MK-8722; assay type: functional; conditions: 30 µM
[4] = molecular target: Sialic acid-binding Ig-like lectin 9 (Homo sapiens) (UniProt Q9Y336); test: Hs-Siglec9 ALPHAscreen SOP 20170721; conditions: 10 µM
Trypanosoma cruzi = test: Trypanosoma cruzi phosphomannomutase and mannose-1-phosphate guanylyltransferase assay; assay type: functional; conditions: 10 µM
[5] = molecular target: T2, Arginase-2, mitochondrial (Homo sapiens) (UniProt P78540); test: in vitro enzyme assay to detect the production of urea directly proportional to the activity of Arginase II; assay type: functional; conditions: 33.3 µM; further: in the data most compounds retested in dose-response had high values
T2 sequence (whole entry): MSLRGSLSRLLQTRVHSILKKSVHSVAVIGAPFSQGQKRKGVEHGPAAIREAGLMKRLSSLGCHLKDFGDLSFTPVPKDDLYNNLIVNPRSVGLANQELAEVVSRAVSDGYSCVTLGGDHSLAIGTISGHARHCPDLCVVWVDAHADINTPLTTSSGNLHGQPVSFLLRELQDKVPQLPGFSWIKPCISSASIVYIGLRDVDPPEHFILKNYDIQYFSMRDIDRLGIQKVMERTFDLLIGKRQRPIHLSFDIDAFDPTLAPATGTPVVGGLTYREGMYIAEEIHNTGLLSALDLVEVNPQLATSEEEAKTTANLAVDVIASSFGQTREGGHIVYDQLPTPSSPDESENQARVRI

[6] = molecular target: T3, Proteasome subunit beta (Trypanosoma cruzi) (UniProt O96673); test: Trypanosoma cruzi proteasome chymotrypsin-like activity (TcProtChymo) assay.; further: in the data most compounds retested in dose-response had high values; assay type: functional; conditions: 9.37 µM
T3 sequence (whole entry): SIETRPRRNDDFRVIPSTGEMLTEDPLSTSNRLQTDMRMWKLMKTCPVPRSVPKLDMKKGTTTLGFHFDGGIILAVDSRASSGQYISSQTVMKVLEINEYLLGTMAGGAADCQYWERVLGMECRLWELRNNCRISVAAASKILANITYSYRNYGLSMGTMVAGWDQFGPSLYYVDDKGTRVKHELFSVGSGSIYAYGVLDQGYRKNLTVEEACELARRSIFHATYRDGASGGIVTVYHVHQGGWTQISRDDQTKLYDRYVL

Homo sapiens = organism: Homo sapiens; test: To identify inhibition of the IFN signalling (Jak-Stat) pathway via expression of an eGFP reporter gene under the control of an IFN-stimulated response element (ISRE) containing MxA promoter.; assay type: functional; conditions: 30 µM
[7] = molecular target: T4, Tyrosyl-tRNA synthetase, putative (Trypanosoma cruzi (strain CL Brener)) (UniProt Q4DSP6); test: Trypanosoma cruzi tyrosyl tRNA synthetase (TcYRS) _High Tyrosine SOP; assay type: functional; conditions: 30 µM; further: in the data most compounds retested in dose-response had high values
T4 sequence (whole entry): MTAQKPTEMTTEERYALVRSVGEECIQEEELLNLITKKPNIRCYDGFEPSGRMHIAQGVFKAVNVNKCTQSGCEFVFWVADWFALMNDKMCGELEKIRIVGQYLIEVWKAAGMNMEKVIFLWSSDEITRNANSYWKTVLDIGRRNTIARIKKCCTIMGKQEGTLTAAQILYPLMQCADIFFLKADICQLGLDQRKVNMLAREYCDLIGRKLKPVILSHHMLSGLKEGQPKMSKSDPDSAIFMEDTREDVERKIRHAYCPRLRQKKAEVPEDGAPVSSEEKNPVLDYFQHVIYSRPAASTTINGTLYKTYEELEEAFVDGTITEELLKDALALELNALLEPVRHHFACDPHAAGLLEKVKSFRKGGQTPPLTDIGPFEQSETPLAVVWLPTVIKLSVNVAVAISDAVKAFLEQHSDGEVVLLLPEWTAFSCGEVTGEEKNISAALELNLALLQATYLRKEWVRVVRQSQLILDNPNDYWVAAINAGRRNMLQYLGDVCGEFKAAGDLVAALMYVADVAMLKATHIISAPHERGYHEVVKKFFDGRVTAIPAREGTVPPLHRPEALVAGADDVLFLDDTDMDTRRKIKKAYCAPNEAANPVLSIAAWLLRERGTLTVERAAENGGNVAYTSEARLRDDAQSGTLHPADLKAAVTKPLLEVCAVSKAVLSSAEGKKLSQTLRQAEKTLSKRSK

[8] = molecular target: T4, Tyrosyl-tRNA synthetase, putative (Trypanosoma cruzi (strain CL Brener)); test: Trypanosoma cruzi tyrosyl tRNA synthetase (TcYRS) SOP; assay type: functional; conditions: 30 µM
[9] = molecular target: Chromo domain-containing protein 1 (Saccharomyces cerevisiae (strain ATCC 204508 / S288c) (Baker's yeast)) (UniProt P32657); test: ScCHD-1 Enzyme Inhibition Assay; assay type: functional; conditions: 30 µM; further: in the data most compounds retested in dose-response had high values
Chain of Chromo domain-containing protein 1 (Saccharomyces cerevisiae (strain ATCC 204508 / S288c) (Baker's yeast)) (P32657 whole entry, the tested form may be a part): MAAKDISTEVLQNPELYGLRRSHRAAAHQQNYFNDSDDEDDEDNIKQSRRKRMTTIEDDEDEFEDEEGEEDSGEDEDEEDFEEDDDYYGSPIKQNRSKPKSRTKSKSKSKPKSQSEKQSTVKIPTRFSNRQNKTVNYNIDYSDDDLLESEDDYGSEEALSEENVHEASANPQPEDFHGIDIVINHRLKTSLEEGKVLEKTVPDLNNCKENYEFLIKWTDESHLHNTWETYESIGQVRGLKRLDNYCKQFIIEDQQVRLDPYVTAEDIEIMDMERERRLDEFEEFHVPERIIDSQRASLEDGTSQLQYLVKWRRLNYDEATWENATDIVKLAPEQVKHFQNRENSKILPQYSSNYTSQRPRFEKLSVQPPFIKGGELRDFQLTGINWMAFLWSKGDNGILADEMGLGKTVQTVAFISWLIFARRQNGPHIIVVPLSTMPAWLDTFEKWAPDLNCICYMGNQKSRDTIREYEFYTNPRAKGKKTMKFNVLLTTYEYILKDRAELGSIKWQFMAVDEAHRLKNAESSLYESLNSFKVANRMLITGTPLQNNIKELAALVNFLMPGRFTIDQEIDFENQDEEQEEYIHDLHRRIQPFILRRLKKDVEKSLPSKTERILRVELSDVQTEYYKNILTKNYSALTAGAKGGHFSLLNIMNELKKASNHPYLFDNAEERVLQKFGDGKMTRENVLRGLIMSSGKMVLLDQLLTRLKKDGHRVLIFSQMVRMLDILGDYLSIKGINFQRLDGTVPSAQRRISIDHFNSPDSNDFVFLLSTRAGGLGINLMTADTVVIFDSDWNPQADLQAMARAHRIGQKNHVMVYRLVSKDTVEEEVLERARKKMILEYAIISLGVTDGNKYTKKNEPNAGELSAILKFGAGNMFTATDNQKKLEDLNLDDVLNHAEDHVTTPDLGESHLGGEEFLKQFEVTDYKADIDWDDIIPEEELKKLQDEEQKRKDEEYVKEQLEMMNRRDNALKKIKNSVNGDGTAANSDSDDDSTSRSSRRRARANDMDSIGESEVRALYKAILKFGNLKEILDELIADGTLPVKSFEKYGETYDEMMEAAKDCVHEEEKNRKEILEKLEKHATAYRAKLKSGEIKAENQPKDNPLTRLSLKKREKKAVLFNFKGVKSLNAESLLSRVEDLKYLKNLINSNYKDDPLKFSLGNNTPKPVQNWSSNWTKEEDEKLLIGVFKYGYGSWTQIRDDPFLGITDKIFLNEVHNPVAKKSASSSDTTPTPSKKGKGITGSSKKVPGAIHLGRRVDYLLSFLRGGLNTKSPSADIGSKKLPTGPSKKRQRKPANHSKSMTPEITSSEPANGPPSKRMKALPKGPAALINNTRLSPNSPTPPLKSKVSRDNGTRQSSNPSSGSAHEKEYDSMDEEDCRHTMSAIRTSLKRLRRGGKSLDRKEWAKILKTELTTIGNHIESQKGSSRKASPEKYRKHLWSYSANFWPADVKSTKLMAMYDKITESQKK

Chain of Sialic acid-binding Ig-like lectin 9 (Homo sapiens) (Q9Y336 whole entry): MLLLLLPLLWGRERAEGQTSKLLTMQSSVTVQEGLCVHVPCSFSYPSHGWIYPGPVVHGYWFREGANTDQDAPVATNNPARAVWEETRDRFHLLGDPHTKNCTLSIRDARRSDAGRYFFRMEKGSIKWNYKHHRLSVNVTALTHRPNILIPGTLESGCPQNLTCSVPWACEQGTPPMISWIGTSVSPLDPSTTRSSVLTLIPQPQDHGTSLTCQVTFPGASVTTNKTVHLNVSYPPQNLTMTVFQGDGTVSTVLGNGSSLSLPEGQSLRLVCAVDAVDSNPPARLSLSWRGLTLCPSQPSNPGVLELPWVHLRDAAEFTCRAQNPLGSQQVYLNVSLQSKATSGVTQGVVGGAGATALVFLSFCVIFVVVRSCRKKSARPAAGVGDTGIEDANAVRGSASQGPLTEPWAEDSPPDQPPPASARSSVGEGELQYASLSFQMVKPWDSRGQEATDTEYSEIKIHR
Chain of Protein translocase subunit SecA (Escherichia coli (strain K12)) (P10408 whole entry): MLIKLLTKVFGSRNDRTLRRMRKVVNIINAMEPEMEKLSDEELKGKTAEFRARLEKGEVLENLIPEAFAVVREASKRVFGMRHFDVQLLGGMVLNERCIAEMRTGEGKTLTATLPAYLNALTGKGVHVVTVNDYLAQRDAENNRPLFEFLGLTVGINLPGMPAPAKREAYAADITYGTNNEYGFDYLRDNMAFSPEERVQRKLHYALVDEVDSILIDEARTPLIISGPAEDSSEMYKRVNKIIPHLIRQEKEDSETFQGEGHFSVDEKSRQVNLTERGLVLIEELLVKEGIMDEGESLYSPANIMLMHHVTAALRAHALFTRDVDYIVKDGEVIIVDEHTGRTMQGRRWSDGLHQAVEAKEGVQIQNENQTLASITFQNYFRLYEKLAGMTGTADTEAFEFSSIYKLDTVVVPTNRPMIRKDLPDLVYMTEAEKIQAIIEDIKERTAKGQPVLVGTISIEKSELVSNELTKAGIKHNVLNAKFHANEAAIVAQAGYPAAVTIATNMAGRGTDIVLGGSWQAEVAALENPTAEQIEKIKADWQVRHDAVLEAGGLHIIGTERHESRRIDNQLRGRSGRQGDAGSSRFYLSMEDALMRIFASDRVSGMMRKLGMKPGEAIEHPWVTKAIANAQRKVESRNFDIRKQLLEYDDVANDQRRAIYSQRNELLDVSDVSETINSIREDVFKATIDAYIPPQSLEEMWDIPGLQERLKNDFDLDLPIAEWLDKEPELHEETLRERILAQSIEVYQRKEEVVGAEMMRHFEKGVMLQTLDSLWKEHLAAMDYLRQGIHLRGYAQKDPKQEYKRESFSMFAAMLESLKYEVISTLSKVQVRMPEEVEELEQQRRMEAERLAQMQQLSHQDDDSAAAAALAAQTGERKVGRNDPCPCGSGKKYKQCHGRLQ

| SMILES | Percent Effect [1] | Percent Effect [2] | Percent Effect [3] | Percent Effect [4] | Percent Effect (Trypanosoma cruzi) | Percent Effect [5] | Percent Effect [6] | Percent Effect (Homo sapiens) | Percent Effect [7] | Percent Effect [8] | Percent Effect [9] |
| --- | --- | --- | --- | --- | --- | --- | --- | --- | --- | --- | --- |
| O=C(c1c[nH]c(=O)c(Cl)c1)N1C[C@@H]2CC[C@H](C1)N(Cc1ccccc1)C2 | -3.94% | 5.48% | 12.1% | 13.9% | 2.58% | -8.78% | 15.2% | 9.64% | 2.08% | 11.1% | -3.03% |
| CC(=O)Nc1nc(C(=O)N2CCCC(n3nc(C)cc3C)C2)cs1 (stereo unspecified) | -5.42% | 0% | 5.38% | -3.57% | -5.13% | -1.8% | -7.02% | -2.38% | -2.46% | -11.1% | 5.41% |
| Cc1nc(CN2CCCC(Cn3cc(CCO)nn3)C2)c[nH]1 (stereo unspecified) | -1.16% | 0% | -4.62% | 20.6% | 5.21% | 0.952% | 5.17% | -10.1% | 1.59% | 9.76% | -7.08% |
| Cc1nn(C)c2c(N3CCN(C(=O)c4ccccc4)CC3)ncnc12 | 1.93% | 9.33% | 2.69% | -1.85% | -6.68% | -10.4% | 12% | 12.3% | 8.47% | 12.8% | -10.3% |
| CCCn1[nH]cc/c1=N\C(=O)CN1CCc2c(nc(C(C)C)n2C)C1 | -0.801% | 20.8% | -5.35% | -15.6% | -2.06% | -4.84% | 11.6% | 18.7% | 8.57% | 23.5% | -19.2% |
| O=C1C[C@H]2[C@@H](CCN2C(=O)c2ccccc2)N1CCN1CCOCC1 | -2.13% | -2.74% | 0.783% | 2.27% | 0.794% | -2% | 2.48% | 0.931% | 2.08% | -1.24% | -3.6% |
| CN(C)C(=O)C1CN(Cc2c[nH]cn2)CCN(C2CCOCC2)C1 (stereo unspecified) | -7.04% | 12.2% | 8.74% | 1.93% | 0.198% | 8.12% | 6.24% | 15.9% | 6.45% | 16.9% | -11.5% |
| Cc1cn(CC(=O)NC2CCN(S(C)(=O)=O)CC2)c2ccccc12 | -4.19% | 0% | 0.231% | -6.08% | -2.44% | 1.74% | 3.18% | 0.23% | 2.15% | 8.64% | -4.9% |
| CNC(=O)c1cccc(C2CNCCN2C)c1 (stereo unspecified) | 1.64% | 14.9% | 4.3% | -1.87% | -2.96% | 7.19% | 12.2% | -5.37% | 0% | 6.49% | -5.34% |
| Cc1cc(C(=O)N2CCCC(n3ccnc3C)C2)c(C)s1 (stereo unspecified) | -3.98% | -5.26% | 5.18% | -0.508% | 6.52% | 0% | 1.44% | 13.2% | 1.06% | 2.6% | -2.55% |
| CC(C)c1nc(CN2CCN(C(C)c3nc(C4CC4)no3)CC2)no1 (stereo unspecified) | -0.845% | -3.8% | 4.42% | 1.01% | -1.13% | 1.07% | 3.09% | -8.78% | 2.08% | 2.53% | 2.13% |
| O=C(c1cccn1Cc1cccs1)N1CCN(C2CC2)CC1 | -4.51% | 0% | 3.71% | 11% | 8.05% | 0% | 11.3% | -0.305% | 6.8% | 14.6% | -8.6% |
| CC(=O)N1CCOC(c2cc(N3CC(O)C3)nc(C)n2)C1 (stereo unspecified) | -3.22% | 5.33% | 11% | -2.94% | 0.394% | 2.1% | 11.2% | 0.425% | 5.32% | 16.7% | -2.41% |
| CCCn1nc2c(cc1=O)CN(CCCS(N)(=O)=O)CC2 | -1.13% | 0% | -142% | 6.58% | -3.3% | 6.01% | 12.1% | -3.47% | -1.48% | -8.64% | -2.91% |
| CCc1noc(C(C)N2CCN(Cc3nc(C)c(C)o3)CC2)n1 (stereo unspecified) | -2.85% | 0% | 6.83% | 1.87% | -6.39% | -0.766% | 0.668% | 20.8% | -5.39% | -7.32% | 2.3% |
| CN(C)S(=O)(=O)c1ccc(CN2CCCC2c2ccccc2)o1 (stereo unspecified) | -4.81% | -7.89% | 2.57% | -3.79% | 9.06% | 2.88% | 5.33% | 15.1% | 6.4% | 23.5% | -6.96% |
| CC(C)S(=O)(=O)NCC1CCCN(C(=O)c2ccc3c(c2)OCCO3)C1 (stereo unspecified) | -6.68% | 5.48% | 3.11% | -9.4% | 0.196% | 0% | 7.81% | 5.65% | -1.07% | 5% | -3.79% |
| N#Cc1ccc(CN2CCC(c3ccnn3CCO)CC2)cc1 | -4.87% | 10.5% | -3.54% | 2.96% | 0.654% | -1.8% | -4.48% | 3.68% | 7.39% | 23.5% | -1.9% |
| Cc1nc(Nc2ncccn2)cc(C2CCCN2CC(C)C)n1 (stereo unspecified) | -6.07% | 5.33% | 4.6% | -0.413% | -1.38% | -2.56% | -1.5% | 0.824% | 2.13% | 6.41% | -1.78% |
| c1cc2nc(C3CCN(CC4CC4)CC3)nn2cc1N1CCCC1 | -0.605% | 11% | -111% | 9.79% | 0.595% | 0.399% | 11.4% | 7.29% | 13.5% | -1.24% | -6.62% |
| Cc1ccc(CN2CC[C@H]3[C@@H]2CCC(=O)N3CCN2CCCC2)s1 | -1.28% | 10.7% | 8.56% | -12.2% | -8.27% | -3.03% | 10.5% | 7.46% | -3.19% | 1.28% | -2.35% |
